Measurements: PubChem BioAssay (NCATS)
Results filed as inconclusive are left out. Calls of active or inactive are those of the source. The call rests on the fitted dose curve; in most records, active means well fitted curve in the direction sought with a large enough effect; inconclusive means small, poorly fitted or top-dose-only effect, or another doubt; inactive means no such curve, though single readings can be large or run the other way.
On the % scale 0 is the no-effect control and ±100 the full control effect; potency means the concentration at half of the fitted maximal effect.

Assay: qHTS for inhibitors of Wild type Zika virus screened against the NCATS CANVASS Library (AID 1347396);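 on activity change, negative = antiviral: ATP luminescence of surviving cells so rescue from viral cell killing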
Details: Vero cells, Zika virus CPE, CellTiter-Glo, 72 h; series mostly up to 45.9 µM; activity change, negative = antiviral: at the top concentration
From the text: Natural products and their derivatives continue to be wellsprings of nascent therapeutic potential. However, many laboratories have limited resources for biological evaluation, leaving their previously isolated or synthesized compounds largely or completely untested. To address this issue, the Canvass library of natural products was assembled (https://tripod.nih.gov/canvass), in collaboration with academic and industry researchers, for quantitative high-throughput screening (qHTS) across a diverse set of cell-based and biochemical assays. The pure (>85% purity by liquid chromatography/mass spectrometry [LC/MS]) Canvass library of 346 natural products were submitted by 45 academic laboratories and companies around the world. We collected pure natural products to circumvent deconvolution and structure elucidation due to time and resource limitations. The library was formatted into 1536-well plates and evaluated in 50 qHTS (in an 11-pnt concentration series) bioassays with broad scope of disease-relevant mechanisms. The resulting data set from 50 different assays was then systematically analyzed to identify overall trends and specific natural products with interesting biological activities. Reported herein are the results of each individual qHTS and their corresponding assay protocol. Vero cells were infected with wild type Zika virus and at 72 hours post-infection viral cytotoxicity was assayed using CellTiter Glo. National Center for Advancing Translational Sciences (NCATS), Rockville, MD National Institute of Health (NIH), Bethesda, Maryland
Zika virus infection assay protocol: 1. In a white-solid bottom 1536-well tissue culture plate (Corning 7494), 3 uL of Vero 766 cells derived (African Green Monkey) were dispensed using a Multidrop Combi (Thermo Fisher Scientific) at a final concentration of 1000 cells / well. 2. The assay plates were incubated overnight at 37C, 5% CO2, 95% humidity to acclimate and attach. 3. […] of compounds (in DMSO; columns 5-48) were pin transferred into the assay plates using the Kalypsis pin tool (Wako USA) equipped with a 1536-well pin heads. This yields a final concentration range of 0.001 - 77 uM. 4. In a biosafety cabinet, the desired MOI Zika virus was calculated and 2 uL of 2.5x Zika virus was dispensed into columns 1, 2 and 5 - 48 using the Multidrop Combi dispenser. Two microliters of media + vehicle was dispensed into columns 3 and 4 as positive controls (no infection, 100% inhibition). The assay plates were sealed with breathable film. 5. The assay plates were incubated for 72 hours at 37C, 5% CO2, 95% humidity. 6. In a biosafety cabinet, the seals were removed by Xpeel Automated Plate Seal Remover (Brooks Life Sciences) and 2.5 uL of CellTiter Glo reagent (Promega) was dispensed into the wells (columns 1 - 48, rows 1 - 32). 7. Luminescence signal was obtained via the ViewLux plate reader (Perkin Elmer) using the clear emission filter and 1x binning, 2 seconds exposure settings.
For CC[N@@+]1([O-])C[C@]2(C)CC[C@@H](O)[C@@]34C5C[C@H]6CC[C@@]5(C(C[C@H]23)C41)[C@H](O)[C@@]6(O)CO (stereo partly specified), the “activity change, negative = antiviral” value was 0.754% (inactive).
In the case of c1ccc2c3c([nH]c2c1)CNCC3, the “activity change, negative = antiviral” value is reported as 2.35% (inactive).
In the case of CC=C1CN(C=O)[C@H]2C[C@@H]1[C@@H](C(=O)OC)[C@@]13CCOC21Nc1ccccc13 (stereo partly specified), the “activity change, negative = antiviral” value is reported as -0.687% (inactive).
In the case of CC(=O)N[C@H]1CCN2CCC[C@H]12, the “activity change, negative = antiviral” value is reported as 1.77% [at 102 µM] (inactive).
With COC(=O)C1=C2Nc3ccccc3[C@@]23CCN2CC(C(C)=O)C1C[C@H]23 (stereo partly specified) the “activity change, negative = antiviral” value was 11.9% (inactive).
For COc1ccc2c(c1)[nH]c1c(C)nccc12, the “activity change, negative = antiviral” value was -27.8% [at 91 µM] (inactive).
With CO[C@H](c1ccccc1)[C@H]1NC(=O)C(C)NC(=O)C(C[C@@H](C)CO)N(C)C(=O)[C@@H](C(O)c2cn(C(C)(C)C3CO3)c3ccccc23)NC(=O)C(C(C)C=C(C)C)NC(=O)C(CC(C)C)N(C)C(=O)C(C(C)C)NC1=O (stereo partly specified) the “activity change, negative = antiviral” value was -10.9% [at 27.4 µM] (inactive).
With CC1=CC2CC[C@@H]3[C@@H](C)C[C@H](C)[C@@H](C1)N23 (stereo partly specified) the “activity change, negative = antiviral” value was -7.36% (inactive).
With CCCC[C@@H]1CC[C@H]2CCCC(CCC)N12 (stereo partly specified) the “activity change, negative = antiviral” value was -20.4% (inactive).
In the case of CO[C@@H](/C=C/CC/C=C/C(=O)O)[C@@H](O)[C@H](C)/C=C(\C)[C@@H](O)[C@H](C)C(=O)CCCC1CC(=O)NC(=O)C1, the “activity change, negative = antiviral” value is reported as -10.2% (inactive).
In the case of CN(C)Cc1c[nH]c2ccccc12, the “activity change, negative = antiviral” value is reported as -2.67% (inactive).
For CC[C@@H]1CN2CC[C@@]3(O)C(=Nc4cccc(OC)c43)[C@@H]2C[C@@H]1/C(=C\OC)C(=O)OC, the “activity change, negative = antiviral” value was -5.89% (inactive).
With CNCCc1ccccc1 the “activity change, negative = antiviral” value was 4.81% (inactive).
For C[C@]12CC(O)C3[C@@H](CCC4C[C@@H](O)CC[C@@]43CO)[C@@]1(O)CCC2C1=CC(=O)OC1 (stereo partly specified), the “activity change, negative = antiviral” value was 1.08% (inactive).
For COc1ccc2c3c([nH]c2c1)C(C)=NCC3, the “activity change, negative = antiviral” value was 3.83% (inactive).
In the case of CCN1C[C@]2(C)CC[C@H](O)[C@]34C1C(C[C@H]23)[C@@]12CC[C@H](CC14)[C@](O)(COC(=O)c1ccc(OC)c(OC)c1)[C@H]2O (stereo partly specified), the “activity change, negative = antiviral” value is reported as 4.53% (inactive).
With CO[C@@H](/C=C/CC/C=C/C(=O)O)[C@@H](O)[C@H](C)[C@@H](O)/C(C)=C/[C@H](C)C(=O)CCCC1CC(=O)NC(=O)C1 the “activity change, negative = antiviral” value was -9.8% (inactive).
With CCCCC[C@@H]1OC(=O)[C@@H](C)N(C)C(=O)[C@H](CCCCC)OC(=O)C(C)N(C)C(=O)[C@H](CCCCC)OC(=O)[C@@H](C)N(C)C(=O)[C@H](CCCCC)OC(=O)C(C)N(C)C1=O (stereo partly specified) the Potency was 11.7 µM (active).
With COc1ccc(C23Oc4cc(OC)cc(OC)c4[C@](O)([C@H](c4ccccc4)C2C(=O)NCCCCNC(=O)c2ccccc2)[C@@H]3O)cc1 (stereo partly specified) the “activity change, negative = antiviral” value was 9.71% (inactive).
With C/C=C1/CN2CC[C@]34C(=Nc5ccccc53)[C@@H]2C[C@@H]1[C@H]4C(=O)OC the “activity change, negative = antiviral” value was 5.39% [at 91 µM] (inactive).
With CC1=CC(=O)C2=C(C)C[C@H](O)[C@@H]3[C@H](OC(=O)[C@@H]3C)[C@@H]12 the “activity change, negative = antiviral” value was -1.51% (inactive).
With CCC[C@H]1CC[C@H]2[C@H](C)CCC[C@H]2N1 the “activity change, negative = antiviral” value was -6.36% (inactive).
In the case of NCCc1ccccc1, the “activity change, negative = antiviral” value is reported as -10.1% (inactive).
With CNCCc1c[nH]c2ccccc12 the “activity change, negative = antiviral” value was 4.02% (inactive).
In the case of CNCCc1ccc(O)cc1, the “activity change, negative = antiviral” value is reported as 0.981% (inactive).
For CN1C(=O)[C@]23CC4C(C)(C)[C@@]5(C[C@@]41CN2CC[C@@]3(C)O)C(=O)Nc1c5ccc2c1OC=CC(C)(C)O2 (stereo partly specified), the “activity change, negative = antiviral” value was 4.87% (inactive).
